# Data as given in the supplement of paper PMC6555819.
# Columns and labels:
# Assay in all cases: PBM binding z-score (relative to random genomic background probes); higher = stronger binding; sequences stand for … in GC…GCGATTGACAGCGTAGAATGAAGG
# [1] = test system: FXR:RXRa (NR concentration 270 nM, RXRa partner concentration 90 nM)
# Summary of the method: (§1)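 Each nuclear receptor dimer, without ligand, was incubated for 1 h on custom Agilent 4×180K protein-binding microarrays. Binding was detected with antibodies against each partner (one per run), and scanned fluorescence was regression-normalized. The binding z-scores are referenced to random human genomic background probes.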
# [2] = test system: LXRa:RXRa (NR concentration 270 nM, RXRa partner concentration 90 nM)
# Summary of the method: as §1
# [3] = test system: LXRa homodimer (NR concentration 270 nM)
# Summary of the method: as §1
# [4] = test system: LXRb:RXRa (NR concentration 270 nM, RXRa partner concentration 90 nM)
# Summary of the method: as §1
# [5] = test system: LXRb homodimer (NR concentration 270 nM)
# Summary of the method: as §1
# [6] = test system: PPARa:RXRa (NR concentration 270 nM, RXRa partner concentration 90 nM)
# Summary of the method: as §1
# [7] = test system: PPARg:RXRa (NR concentration 180 nM, RXRa partner concentration 90 nM)
# Summary of the method: as §1
# [8] = test system: PPARg:RXRa 270nM:90nM, anti-RXR (NR concentration 270 nM, RXRa partner concentration 90 nM)
# Summary of the method: as §1
# [9] = test system: PPARg:RXRa 30nM:10nM, anti-RXR (NR concentration 30 nM, RXRa partner concentration 10 nM)
# Summary of the method: as §1
# [10] = test system: PPARg:RXRa 90nM:30nM, anti-RXR (NR concentration 90 nM, RXRa partner concentration 30 nM)
# Summary of the method: as §1
# [11] = test system: PPARg:RXRa DBDmut IVT, anti-RXR (DBD mutation: RXRa K156A/R161A, NR concentration 270 nM, RXRa partner concentration 90 nM)
# Summary of the method: as §1
# [12] = test system: PPARg:RXRa IVT, anti-PPARg (NR concentration 270 nM, RXRa partner concentration 90 nM)
# Summary of the method: as §1
# [13] = test system: PPARg DBDmut:RXRa IVT, anti-PPARg (DBD mutation: PPARg1 K132A/R137A, NR concentration 270 nM, RXRa partner concentration 90 nM)
# Summary of the method: as §1
# [14] = test system: PPARg DBDmut IVT, anti-PPARg (DBD mutation: PPARg1 K132A/R137A, NR concentration 270 nM)
# Summary of the method: as §1
# [15] = test system: PPARg homodimer (NR concentration 180 nM)
# Summary of the method: as §1
# [16] = test system: PXR:RXRa (NR concentration 270 nM, RXRa partner concentration 90 nM)
# Summary of the method: as §1
# [17] = test system: PXR homodimer (NR concentration 270 nM)
# Summary of the method: as §1
# [18] = test system: RARa:RXR (NR concentration 270 nM, RXRa partner concentration 90 nM)
# Summary of the method: as §1
# [19] = test system: RARa homodimer (NR concentration 270 nM)
# Summary of the method: as §1
# [20] = test system: RARb:RXRa (NR concentration 270 nM, RXRa partner concentration 90 nM)
# Summary of the method: as §1
Sequence,PBM binding z-score [1],PBM binding z-score [2],PBM binding z-score [3],PBM binding z-score [4],PBM binding z-score [5],PBM binding z-score [6],PBM binding z-score [7],PBM binding z-score [8],PBM binding z-score [9],PBM binding z-score [10],PBM binding z-score [11],PBM binding z-score [12],PBM binding z-score [13],PBM binding z-score [14],PBM binding z-score [15],PBM binding z-score [16],PBM binding z-score [17],PBM binding z-score [18],PBM binding z-score [19],PBM binding z-score [20]
CCTAGCAGGCCAATCGGGGTCACTCAAGGCTTGA,4.42,4.3,0.394,3.97,-0.646,4.79,2.8,3.72,0.796,2.75,2.04,3.14,-0.484,-1.21,3.42,6.01,1.7,6.08,0.0938,–
CAAACTAGGTCACGAAAGGTCAACGTCGAATGAC,7.41,7.98,7.42,7.06,2.11,6.81,10.6,8.8,7.57,9.28,8.6,9.17,3.99,4.43,6.55,7.35,2.65,7.97,4.53,–
CGTCAAAGCTCAACTAAGGTAACGTAAAGCACGC,0.16,-0.241,-0.0906,-0.093,-0.32,-0.0617,0.335,-0.241,-0.2,-0.494,0.431,-0.398,-1.05,-0.108,0.191,-0.124,-0.0533,0.83,-0.0738,–
ATCTCTAGGTAAAGTTCATTGAAAGATCGATAGA,2.67,3.78,4.69,2.63,1.81,3.5,4.69,5.51,3.5,5.54,2.31,2.83,2.23,2,2.58,4.46,5.32,2.76,2.29,–
CAACCTAGGTCACGAAAGGTCAAAGTCGAATGAC,7.63,8.28,8.29,7.81,2.82,6.92,7.93,7.32,4.53,6.39,5.05,6.58,1.6,1.91,4.46,7.28,2.49,6.93,1.71,–
CAAACTAGGTCACAGAGGTCAACGTCCGTGCGTA,7.51,6.49,6.37,5.93,1.62,6.75,10.3,8.36,6.69,8.46,8.84,9.29,4.63,5.15,4.43,6.82,8.28,7.23,2.74,–
CGTCCAAGGTCACAGGAGGTCAGTGAAGACAGAT,7.67,7.39,4.32,5.97,0.764,6,6.76,6.69,3.37,5.61,4.02,5.26,0.184,-0.411,4.98,6.88,3.92,6.48,2.32,–
TTACCAAGGTGAAAGGTCGTTGAGGCACGCCTTG,3.79,3.61,0.199,2.74,-0.545,5.53,9.39,8.28,7.31,9.21,2.94,5.16,0.87,2.27,2.82,3.98,0.614,6.03,0.265,–
ACTAATTGGTCAGCTGAGGTCACACACAATTCGG,3.46,3.25,2.59,3.68,1.15,4.06,2.17,2.77,1.23,1.88,1.58,2.86,1.1,1.2,2.75,5.67,1.67,4.72,1.56,3.91
AGTCATAGTTCACTAGGTAACGTAAGATTCAGCT,0.829,1.51,0.415,1.11,0.233,3.01,3.89,3.82,1.59,2.88,1.88,3.43,1.06,0.768,1.27,1.17,0.241,1.21,0.337,–
CAAACTAGGTCACAGAGGTCAAACTCCGTGCGTA,7.52,6.77,8.67,6.55,2.84,6.69,10.2,8.44,7.14,8.85,8.63,8.81,2.84,2.43,5.38,6.91,12.1,7.81,3.49,5.52
CAAACTAGGTCACAGAGGTTAAAGTCCGTGCGTA,5.89,5.17,3.01,4.28,0.562,6.05,9.43,7.64,5.91,7.56,8.23,9.05,7.06,4.73,2.92,4.74,3.84,4.65,1.69,4.62
ATATGCAGGTTATCGGGTCATTCAGTTTGCGCAT,3.37,3.44,1.57,3.03,0.832,4.13,4.45,4.25,1.56,3.42,4.84,5.2,2.48,0.956,2.06,3.99,7.38,4.1,0.986,2.51
TCTCGGAGGACACGAAAGGTCAGTGCTCGACATC,2.42,3.37,3.24,2.99,-0.000616,2.99,0.746,2.29,2.43,2.19,1.47,1.67,-0.413,-0.365,3.45,3.79,0.68,4.07,1.12,4.13
